Source: PubChem BioAssay AID488969 (Vanderbilt High Throughput Screening Facility, 2010)
In all, about 110,000 compounds were measured (“z-score”: median about -0.1, highest 2% from about 2 on). The full list was thinned out, with the highest values kept by preference. The source made the active and inactive calls.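 The calls were made as follows: active = z-score in the third read window above 3 or below -3; inactive = the rest.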

Target: Metabotropic glutamate receptor 8 (Rattus norvegicus) (UniProt P70579)
Assay: rat mGluR8 modulators via GIRK flux, primary screen, cell-based, thallium flux, HTS (AID 488969)
Details: HEK293 rat mGluR8, GIRK (G protein-gated inwardly rectifying potassium channel) thallium flux, FluoZin2; at 10 µM; stronger effect = higher value; submaximal glutamate (EC20) added with thallium

Sequence of Metabotropic glutamate receptor 8 (Rattus norvegicus) (P70579 whole entry, looked up): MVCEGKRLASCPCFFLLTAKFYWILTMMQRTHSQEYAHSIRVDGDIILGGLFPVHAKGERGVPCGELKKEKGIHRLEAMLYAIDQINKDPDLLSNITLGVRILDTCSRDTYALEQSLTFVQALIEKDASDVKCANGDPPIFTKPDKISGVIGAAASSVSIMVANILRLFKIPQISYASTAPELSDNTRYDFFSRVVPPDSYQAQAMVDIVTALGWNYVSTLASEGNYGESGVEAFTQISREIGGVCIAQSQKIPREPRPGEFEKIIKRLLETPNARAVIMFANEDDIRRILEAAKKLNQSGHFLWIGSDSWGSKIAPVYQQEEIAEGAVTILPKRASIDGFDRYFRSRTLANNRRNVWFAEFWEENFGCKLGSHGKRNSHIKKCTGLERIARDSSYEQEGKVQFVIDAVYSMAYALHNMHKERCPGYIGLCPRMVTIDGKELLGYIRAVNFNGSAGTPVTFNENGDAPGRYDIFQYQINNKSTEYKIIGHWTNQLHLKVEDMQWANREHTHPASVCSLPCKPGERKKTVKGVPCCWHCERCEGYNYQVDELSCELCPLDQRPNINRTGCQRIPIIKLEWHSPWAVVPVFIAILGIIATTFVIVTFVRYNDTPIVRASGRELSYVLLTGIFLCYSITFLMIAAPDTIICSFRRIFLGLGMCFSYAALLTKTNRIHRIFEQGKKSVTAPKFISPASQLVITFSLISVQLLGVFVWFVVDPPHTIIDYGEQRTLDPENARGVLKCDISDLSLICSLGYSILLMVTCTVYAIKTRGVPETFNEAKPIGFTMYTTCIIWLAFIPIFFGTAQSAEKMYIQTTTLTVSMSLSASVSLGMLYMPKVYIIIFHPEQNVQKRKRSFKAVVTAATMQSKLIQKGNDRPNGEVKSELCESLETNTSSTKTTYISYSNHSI

Row | SMILES | z-score
1 | O=C(COc1ccccc1)NC(=S)Nc1ccc2c3c(cccc13)CC2 | 4.29 (active)
2 | CCCOc1cccc(C(=O)NC(=S)Nc2ccccc2)c1 | 0.0309
3 | COC(=O)c1c(NS(=O)(=O)Cc2ccccc2)sc2c1CCCC2 | 17 (active)
4 | FC(F)(F)c1cccc(NC(=S)NCc2ccccc2)c1 | 5.63 (active)
5 | COc1ccc(C(=O)NC(=S)N2CC(C)OC(C)C2)cc1 (stereo not drawn) | 0.0339
6 | O=C(N[C@@H](Cc1ccccc1)c1nc2ccccc2[nH]1)c1cc([N+](=O)[O-])ccc1Cl | -0.361
7 | COc1ccc(NC(=O)C2CCN(C(=O)c3ccccc3)CC2)c(OC)c1 | -1.36
8 | O=C(c1cc2sccc2n1Cc1ccccc1)N1CCCc2ccccc21 | -0.795
9 | COC(=O)c1ccccc1NC(=S)NC(=O)c1ccc2ccccc2c1 | 0.231
10 | CC(C)CC(=O)Nc1ccc(C(=O)NNC(=O)C(c2ccccc2)c2ccccc2)cc1 | -0.258
11 | CNC(=S)Nc1ccc(OC)c(OC)c1 | 0.0698
12 | Cc1cc(C(=O)N2CCN(c3ccccc3)CC2)no1 | 0.106
13 | COc1ccc(C2C3=C(CC(C)(C)CC3=O)Nc3cc4c(cc32)OCO4)cc1 (stereo not drawn) | -0.138
14 | Cc1ccc2nc3sc(C(=O)NCc4ccco4)c(N)c3cc2c1 | -0.222
15 | Cc1cc(C(=O)N/N=C2\CCCC(C)C2)n[nH]1 (stereo not drawn) | -0.208
16 | CC(=O)Nc1nc2c(F)cccc2s1 | 0.033
17 | COc1ccccc1Nc1nc2nonc2nc1N1CCCCC1C (stereo not drawn) | -0.202
18 | CCC1(CC)C(=O)N(C)C(=O)NC1=NCc1ccccc1 | 0.146
19 | CCC(=O)c1ccc(N2CCCCCC2)c(F)c1 | -0.499
20 | COC(=O)Cn1c(CN2CCc3ccccc3C2)nc2c1c(=O)n(C)c(=O)n2C | 5.81 (active)
21 | O=C(Cc1c(F)cccc1Cl)NCC1CCCO1 (stereo not drawn) | 0.148
22 | CC1c2c([nH]c3ccccc23)CCC1C(=O)O (stereo not drawn) | 0.673
23 | COC(=O)/C=C/C(=O)N1CCN(c2ccccc2)CC1 | -0.0929
24 | O=C(NC(=S)N1CCCCC1)c1cccs1 | 0.578
25 | Cc1ccc(C(=O)NNC(=S)NC(=O)c2ccc(Cl)cc2)cc1 | 7.64 (active)

Row | SMILES | z-score
26 | Cc1sc2ncnc(SCC(=O)N3CCCC3=O)c2c1C | 2.71
27 | CCOC(=O)c1ccc(CNCc2ccc(C)cc2)cc1 | 0.302
28 | Cc1ccccc1/C=c1\s/c(=C\C(=O)C(C)(C)C)[nH]c1=O | 5.84 (active)
29 | COc1ccc2nc(/N=C/c3c(C)[nH]n(-c4ccc(C)cc4C)c3=O)sc2c1 | 15.7 (active)
30 | O=c1c2cccnc2[nH]c(=S)n1CCCN1CCN(c2ccc(F)cc2)CC1 | 0.723
31 | COc1ccc(/C=c2\s/c(=C/C(=O)c3ccc(C)cc3)[nH]c2=O)cc1OC | 0.46
32 | COC(=O)c1c(NS(=O)(=O)c2cccs2)sc2c1CCCC2 | 6.32 (active)
33 | COc1ccc(CNC(=O)COC(=O)c2cc(-c3ccc(Cl)s3)nc3ccccc23)cc1 | -0.432
34 | O=c1c2c3c(sc2nc2n1CCCCC2)CCC3 | -0.21
35 | O=C(Nc1cccc(Cl)c1)N(Cc1nc2ccccc2c(=O)[nH]1)C1CCCC1 | -0.529
36 | Cc1ccc2c(Cl)cc(Cl)c(OCC(=O)Nc3cccc(S(=O)(=O)N(C)C)c3)c2n1 | 0.415
37 | CCC(=O)c1c[nH]c(C(=O)NCCCN2CCOCC2)c1 | -0.121
38 | CCOC(=O)N1CCN(C(=O)CN(C2CCCCC2)S(=O)(=O)c2ccc(F)cc2)CC1 | 0.315
39 | N#C/C(=C\c1ccco1)C(=O)NCC1CCCO1 (stereo not drawn) | -0.0138
40 | CCn1c(CCCOc2ccc(Cl)cc2Cl)nnc1SCC(=O)Nc1cccc(F)c1 | -0.135
41 | CCCCCC(=O)NC(=S)NNC(=O)c1ccc([N+](=O)[O-])cc1 | 2.66
42 | N#C/C(=C\c1ccc(-c2cccc(C(F)(F)F)c2)o1)C(=O)Nn1cnnc1 | -0.113
43 | COc1ccc(-c2nnc(SCC(=O)Nc3ccc4c(c3)OCCO4)n2N)cc1OC | -0.393
44 | COc1ccc(C(=O)NN2C(=O)C3CCC(C)(C2=O)C3(C)C)cc1 (stereo not drawn) | -0.0665
45 | COCC(=O)Nc1cccc2ccccc12 | 0.3
46 | CC(CC(=O)Nc1ccncc1)c1ccccc1 (stereo not drawn) | 0.044
47 | CN(Cc1ccccc1F)c1nc(-c2cccs2)nc2ccccc12 | 0.11
48 | CC(C)(C)N1CC2(c3ccccc3)CN(C(C)(C)C)CC(c3ccccc3)(C1)C2=O | 1.19
49 | COc1nc(NCCc2ccc(OC)c(OC)c2)nc(OC)n1 | -0.163
50 | Cc1conc1NC(c1cccs1)c1ccc2cccnc2c1O (stereo not drawn) | 3.41 (active)

Row | SMILES | z-score
51 | CCN(CC)S(=O)(=O)c1ccc(NC(=O)C2CCCO2)cc1 (stereo not drawn) | -0.205
52 | CCc1cc2c(N=Nc3c(O)[nH]c4ccccc34)ncnc2s1 | -0.149
53 | COCCN(Cc1ccccc1)C(=S)Nc1ccc(OC(F)F)cc1 | -0.227
54 | Cn1cc(S(=O)(=O)CC(=O)Nc2ccc(Br)cc2)c2ccccc21 | -0.0267
55 | Cc1ccc(-c2nnc(Nc3ccccc3)o2)cc1 | 1.1
56 | COc1ccc(S(=O)(=O)N(CCc2ccccc2)CC(=O)NC(C)C)cc1 | -0.387
57 | Cc1cccnc1NC(=O)Nc1cccs1 | -0.232
58 | CCOC(=O)Nc1sc2c(c1C#N)CCC(C)C2 (stereo not drawn) | -0.505
59 | CNC(=O)c1ccc2nc(NC(C)=O)sc2c1 | 8.42 (active)
60 | C/C(=N/NC(=O)c1ccoc1C)C12CC3CC(CC(C3)C1)C2 | 0.37
61 | COc1ccc(CNC(=S)Nc2cccc(C)c2C)cc1 | -0.341
62 | Cc1ccc(N=Nc2c(C)[nH]n(C(N)=S)c2=O)cc1C | -0.217
63 | CCCCC(=O)Nc1ccc(C(=O)NNC(=O)c2cccs2)cc1 | -0.305
64 | CCOC(=O)C(C)Sc1nnc(Cc2cc(=O)[nH]c(=O)[nH]2)n1-c1ccc(OCC)cc1 (stereo not drawn) | 0.465
65 | O=S(=O)(NCc1csc(-c2cccnc2)n1)c1ccc2c(c1)OCCO2 | 2.01
66 | OC(CNCC1CCCO1)Cn1c2ccc(Br)cc2c2cc(Br)ccc21 (stereo not drawn) | 3.72 (active)
67 | O=C(/C=C/c1ccc(Cl)cc1Cl)NC(=S)Nc1ccc(CN2CCOCC2)cc1 | 0.0804
68 | CCCc1cc(-c2n[nH]c(=S)n2C(C)c2ccccc2)cs1 (stereo not drawn) | 10.9 (active)
69 | COc1ccc(OCCn2nnc(-c3ccc(Cl)cc3)n2)cc1 | 0.195
70 | Cc1c(N=C2SCC(=O)N2/N=C/c2ccccc2)c(=O)n(-c2ccccc2)n1C | -0.023
71 | COc1ccc(-c2nn(-c3ccccc3)cc2C(=O)O)cc1OC | 0.191
72 | O=C(CSc1ncnc2c1cnn2CCc1ccccc1)Nc1cccc(C(F)(F)F)c1 | -0.203
73 | Cc1ccc2ccc(S(=O)(=O)n3nc(C)cc3C)cc2c1 | -0.75
